Bioassay records from PubChem BioAssay.
Shown is part of a subset that was picked to be rich in hits.
BAP1 block: inhibitors of BAP1 deubiquitinase, primary screen, biochemical, Ub-AMC fluorescence, kinetic; Ubiquitin carboxyl-terminal hydrolase BAP1 (Homo sapiens), Q92560; recombinant BAP1, Ub-AMC hydrolysis fluorescence kinetic; hits give low values; calls only at 20 µM; 72,000 tested, 0.48% active; AID 436, 2006;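 active = activity remaining at or below 50% of control, provided the compound also passes the data quality filters; inactive = the rest, including low values that fail the filters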;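 note: 100% = DMSO wells rate and 0% = substrate alone blank rate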
DAT uptake mod: changed hDAT dopamine uptake under cocaine IC80, either direction, primary screen, cocaine antagonist project, cell-based, LLC-PK1 hDAT, [14C]-dopamine uptake, MLSMR; AID 449768, 2010; 110,000 tested, 1.3% active; LLC-PK1 hDAT cells, [14C]-dopamine uptake with cocaine IC80; actives deviate in either direction; B-score at 10 µM;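 active = Z score or B-score, a plate-position-corrected score, falls beyond the plate's 99.7% confidence bounds, in either direction; inactive = both scores lie inside the 99.7% bounds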;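 note: scored against the spread of the other compound wells on the same plate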
D1 allo mod: D1 CRE-luciferase signal change, two-sided – cell-based, HEK293 D1, dopamine EC30, D1 allosteric modulator project, primary screen | D(1A) dopamine receptor (Homo sapiens), P21728 | dopamine EC30 potentiation; actives deviate in either direction | B-score at 10 µM | 58,000 tested, 5.9% active | AID 641, 2007;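 active = luminescence count or its row- and column-corrected plate score outside the 99.7% band of the plate's sample wells, on either side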
D1 PAM confirm: D1 receptor positive allosteric modulators, retest, confirmation, cell-based, HEK293 D1, CRE-luciferase, duplicate; shares compounds with D1 allo mod; dopamine EC30 potentiation; hits give high values; luminescence at 10 µM; 2,200 tested, 88% active; AID 642, 2007;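 active = luminescence in either of two replicates above the same-plate mean plus 3 SD of the low-dose dopamine control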
D1 ag no DA: D1 receptor agonism without dopamine, confirmation, mechanism study for D1 allosteric modulator project, cell-based, HEK293 D1, CRE-luciferase, secondary assay 1; shares compounds with D1 allo mod; AID 646, 2007; 1,900 tested, 0.8% active; luminescence at 10 µM; luminescence, no dopamine; hits give high values; in the data active = luminescence above about 3900
Isoprot counter: alters isoproterenol CRE-luciferase response in HEK293 cells | HEK293 D1 CRE-luciferase, isoproterenol EC30 counter-screen; hits give high values | 2,200 tested, 63% active | AID 647 | luminescence at 10 µM | shares compounds with D1 allo mod;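 active = luminescence in either replicate above plate mean of wells with a partly effective reference agonist dose plus 3 SD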;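 note: isoproterenol raises cAMP through native beta-adrenoceptor Gs so signal bypasses D1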
* marks the source's active call; other numbers are inactive results; i = inactive; . = no result given.

SMILES | BAP1 block | DAT uptake mod | D1 allo mod | D1 PAM confirm | D1 ag no DA | Isoprot counter
CCNCCNC(=O)c1c(O)c2ccccc2n(CC)c1=O | i | 0.56 | -0.19 | . | . | .
CCCCC(=O)Nc1ncc2c(n1)CC(C)(C)CC2=O | i | -1.7 | 3* | 5316 | . | 2460
COc1ccc(-c2cc(C(F)(F)F)n3nc(C(=O)NCc4ccco4)c(Cl)c3n2)cc1 | . | -0.03 | . | . | . | .
CN1CCCN(C2CC(=O)N(c3ccc(Br)cc3)C2=O)CC1 (centres undefined) | i | . | . | . | . | .
CCn1cc(C2=NC(C(C)C)CO2)c2ccccc21 (centres undefined) | i | 1.3 | -1.5 | . | . | .
CCOC(=O)C1CSc2[nH]c(=O)sc2C1c1ccccc1 (centres undefined) | i | -1 | 8.2* | 11512* | 1668 | 4456*
Cc1ccc(C2CC(c3ccc(F)cc3)Nc3nc(N)nn32)cc1 (centres undefined) | i | -1.4 | 0.92 | . | . | .
COc1ccc(CCNS(=O)(=O)c2cccc(F)c2)cc1OC | i | 0.18 | 8.1* | 11924* | . | 3032*
FC(F)Sc1ccc(N=C2NN=C(c3ccc4c(c3)OCCO4)CS2)cc1 | . | 0.85 | . | . | . | .
Cc1noc(C)c1CSc1nc2sc(C)c(C)c2c(=O)n1C1CCCC1 | i | -0.99 | 10* | 13364* | 1472 | 5220*
COc1ccc(CNC(=O)CCn2c(=O)oc3ccccc32)cc1 | i | 0.83 | -0.39 | . | . | .
N#Cc1c(-c2ccco2)cc(-c2ccccn2)nc1N | i | 0.43 | 6.5* | 12544* | 1548 | 3648*
Cc1ccc(C)c(OCC(O)CN2C(C)CCCC2C)c1 (centres undefined) | i | 0.54 | -1.7 | . | . | .
N/C(=N/O)c1nc(N2CCCCC2)nc(N2CCCCC2)n1 | i | 1.7 | 5.2* | 18416* | 1644 | 5040*
COc1ccccc1C(=O)Nc1c2c(nn1-c1cccc(C)c1C)CS(=O)(=O)C2 | i | -1.3 | 6.6* | 14916* | 1716 | 3432*
CC(C)Cn1c(=O)c2c(c3ccccc31)OC(C)C(=O)N2 (centres undefined) | i | -0.79 | 4.2* | 7512* | 1516 | 3412
COc1ccc2oc(=Nc3ccccc3)c(C(=O)NC(C)=O)cc2c1 | i | . | . | . | . | .
COc1ccc2c(c1)-c1cc(Cl)ccc1S(=O)(=O)N2S(=O)(=O)c1ccc2ccccc2c1 | i | . | . | . | . | .
Cc1cccc2cc(CN(Cc3nnnn3C3CCCC3)C3CCCCC3)c(=O)[nH]c12 | i | 0.93 | 1.4 | . | . | .
CCN1CCN(C(c2cccs2)C(C)NC(=O)CC(C)C)CC1 (centres undefined) | i | 0.0024 | 4.7* | 3812 | 1520 | 2340
COc1ccc(C(=O)CSc2cc(C)nc3nc(C)nn23)cc1OC | i | 1.2 | 5.1* | 9832* | . | 3320*
N#CC1=C(N)Oc2nc(-c3ccccc3)[nH]c2C1c1cccnc1 (centres undefined) | i | 1.8 | 5.1* | 8448* | 1564 | 3604
CCOc1cc(NC(=S)NCc2ccco2)c(OCC)cc1NC(C)=O | . | -0.48 | . | . | . | .
Cc1cc(-c2nnc3n2N=C(c2ccc(-c4ccccc4)cc2)CS3)n[nH]1 | . | 0.77 | -0.3 | . | . | .
O=C(C1=C[C@@H](c2ccc3c(c2)OCO3)C[C@@H](OCCCCO)O1)N1CCN(Cc2ccc3c(c2)OCO3)CC1 | . | 1.1 | . | . | . | .
SMILES | BAP1 block | DAT uptake mod | D1 allo mod | D1 PAM confirm | D1 ag no DA | Isoprot counter
C=C(C)Cn1c(SCC#N)nc2ccccc2c1=O | i | -2.9* | 16* | 15044* | 1640 | 4668*
CCc1nc(NCCCn2ccnc2)c2oc3ccccc3c2n1 | i | 0.8 | 5.5* | 13664* | . | 3032*
Cc1nc2c(oc3ccc(Br)cc32)c(=O)[nH]1 | i | . | . | . | . | .
CCOc1ccc2nc(NC(=O)Nc3ccccc3)sc2c1 | . | 0.43 | . | . | . | .
NC(=O)c1ccc(Br)c(S(=O)(=O)N2CCCCC2)c1 | i | 2 | 1.3 | . | . | .
CCOC(=O)CCCSc1nc2sc3c(c2c(=O)[nH]1)CCC3 | . | 0.016 | . | . | . | .
COc1cc2c(cc1OC)-c1cc(NC3CCCCC3)nc(=O)n1CC2 | i | 0.044 | . | . | . | .
O=C(CN1C2=NCCCN2c2ccccc21)c1cccc2ccccc12 | i | . | . | . | . | .
CCOC(=O)c1c(-c2cccs2)csc1NC(=O)CSc1ncn[nH]1 | i | -0.79 | 3.3* | 11080* | 2064 | 3016
CC1=C(C(=O)OCc2ccccc2)C(c2ccccc2[N+](=O)[O-])CC(=O)N1 (centres undefined) | i | . | . | . | . | .
